About 83,000 compounds went through this panel and 20% of them were active in at least one assay; those are over-represented in the sample as a whole.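 Step 1: grow cells in 96-well plates. Step 2: add test compound at a single concentration. Step 3: incubate 48 h. Step 4: record percent growth.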 Unmarked numbers belong to inactive results. Activity calls are given as the source filed them. Rule for the calls: active = growth percent below 10; inactive = the rest.
Assays:
Assay in all cases: NCI-60 one-dose screen, 48 h (100 = growth as untreated, 0 = no growth, -100 = all killed)
Details in all cases: 10 µM unless noted
NCI-H23 lung = tested on: NCI-H23 lung
NCI-H226 lung = tested on: NCI-H226 lung
NCI-H322M lung = tested on: NCI-H322M lung
HOP-62 NSCLC = tested on: HOP-62 NSCLC
NCI-H460 lung = tested on: NCI-H460 lung
HOP-92 NSCLC = tested on: HOP-92 NSCLC
NCI-H522 lung = tested on: NCI-H522 lung
A549/ATCC NSCLC = tested on: A549/ATCC NSCLC
786-0 renal = tested on: 786-0 renal
COLO 205 colon = tested on: COLO 205 colon
DU-145 prostate = tested on: DU-145 prostate
K-562 leukemia = tested on: K-562 leukemia
MALME-3M melanoma = tested on: MALME-3M melanoma
MDA-MB-231 breast = tested on: MDA-MB-231 breast
RXF 393 renal = tested on: RXF 393 renal
SF-268 CNS = tested on: SF-268 CNS
SF-295 CNS = tested on: SF-295 CNS
SF-539 CNS = tested on: SF-539 CNS
UACC-257 melanoma = tested on: UACC-257 melanoma
M14 melanoma = tested on: M14 melanoma

Which results are given for `CNC(=O)c1cc(Oc2ccc3c(c2)sc2nc(-c4ccc(Cl)c(C(F)(F)F)c4)cn23)ccn1`?
growth (NCI-H23 lung): 53%; growth (NCI-H226 lung): 52.6%; growth (NCI-H322M lung): 88.5%; growth (HOP-62 NSCLC): 75.9%; growth (NCI-H460 lung): 51.3%; growth (HOP-92 NSCLC): 73.1%; growth (NCI-H522 lung): 42.6%; growth (A549/ATCC NSCLC): 61%; growth (786-0 renal): 68.6%; growth (COLO 205 colon): 58.4%; growth (DU-145 prostate): 74%; growth (K-562 leukemia): 30%; growth (MALME-3M melanoma): 47.4%; growth (MDA-MB-231 breast): 77.1%; growth (RXF 393 renal): 87.1%; growth (SF-268 CNS): 73.7%; growth (SF-295 CNS): 48.5%; growth (SF-539 CNS): 64.4%; growth (UACC-257 melanoma): 35.9%; growth (M14 melanoma): 69.5%

How did the growth (NCI-H23 lung) turn out when `CCCCCCCCn1ccc2cc(NC(=O)CN3CCN(c4cc(C)nc(Cl)n4)CC3)ccc21` was run?
The growth was 81.7%.

And the growth (NCI-H226 lung)?
The growth was 82.2%.

And the growth (NCI-H322M lung)?
The growth was 89.5%.

And the growth (HOP-62 NSCLC)?
Its growth is 119%.

What about the growth (NCI-H460 lung) of the same molecule?
The growth was 91.8%.

What about the growth (HOP-92 NSCLC) of the same molecule?
Its growth is 81.1%.

And the growth (NCI-H522 lung)?
The growth was 76.2%.

And the growth (A549/ATCC NSCLC)?
The growth was 87.4%.

What about the growth (786-0 renal) of the same molecule?
The growth was 94.6%.

What about the growth (COLO 205 colon) of the same molecule?
Its growth is 106%.

What about the growth (DU-145 prostate) of the same molecule?
The growth was 93.8%.

And the growth (K-562 leukemia)?
Its growth is 63.1%.

What about the growth (MALME-3M melanoma) of the same molecule?
The growth was 95.3%.

And the growth (MDA-MB-231 breast)?
The growth was 94.8%.

And the growth (RXF 393 renal)?
The growth was 69.2%.

And the growth (SF-268 CNS)?
Its growth is 90.3%.

What about the growth (SF-295 CNS) of the same molecule?
The growth was 83.7%.

What about the growth (SF-539 CNS) of the same molecule?
The growth was 92.8%.

What about the growth (UACC-257 melanoma) of the same molecule?
Its growth is 92.8%.

What about the growth (M14 melanoma) of the same molecule?
Its growth is 89.4%.

Which results are given for `O=C1Nc2ccccc2/C1=N/N1C(=O)CN(CCCl)C1=O`?
growth (NCI-H23 lung): 100%; growth (NCI-H226 lung): 95.1%; growth (NCI-H322M lung): 101%; growth (HOP-62 NSCLC): 97.5%; growth (NCI-H460 lung): 102%; growth (HOP-92 NSCLC): 110%; growth (NCI-H522 lung): 89.7%; growth (A549/ATCC NSCLC): 104%; growth (786-0 renal): 101%; growth (COLO 205 colon): 112%; growth (DU-145 prostate): 119%; growth (K-562 leukemia): 97.5%; growth (MALME-3M melanoma): 107%; growth (MDA-MB-231 breast): 117%; growth (RXF 393 renal): 115%; growth (SF-268 CNS): 102%; growth (SF-295 CNS): 99.6%; growth (SF-539 CNS): 105%; growth (UACC-257 melanoma): 96.6%; growth (M14 melanoma): 107%

Which results are given for `COc1ccc(C(c2cc(OC)c(OC)c(OC)c2)N2CCCCC2)cc1` (stereo not given)?
growth (NCI-H23 lung): 59.3%; growth (NCI-H226 lung): 55.5%; growth (NCI-H322M lung): 47.9%; growth (HOP-62 NSCLC): 29.8%; growth (NCI-H460 lung): 19.4%; growth (HOP-92 NSCLC): 44.1%; growth (NCI-H522 lung): 19.9%; growth (A549/ATCC NSCLC): 49.1%; growth (786-0 renal): 38.8%; growth (COLO 205 colon): 16.1%; growth (DU-145 prostate): 64.2%; growth (K-562 leukemia): 18%; growth (MALME-3M melanoma): 55.3%; growth (MDA-MB-231 breast): 53.1%; growth (RXF 393 renal): 26%; growth (SF-268 CNS): 47.2%; growth (SF-295 CNS): 18.7%; growth (SF-539 CNS): 27.7%; growth (UACC-257 melanoma): 54.9%; growth (M14 melanoma): 23.3%

With `NS(=O)(=O)c1ccc(C(=O)N=Nc2c(O)[nH]c3ccc(Cl)cc23)cc1` as the molecule, how does the growth (NCI-H23 lung) read?
Its growth is 98.3%.

What about the growth (NCI-H226 lung) of the same molecule?
Its growth is 103%.

And the growth (NCI-H322M lung)?
Its growth is 104%.

What about the growth (HOP-62 NSCLC) of the same molecule?
The growth was 100%.

What about the growth (NCI-H460 lung) of the same molecule?
Its growth is 106%.

What about the growth (HOP-92 NSCLC) of the same molecule?
The growth was 103%.

What about the growth (NCI-H522 lung) of the same molecule?
The growth was 89.3%.

What about the growth (A549/ATCC NSCLC) of the same molecule?
Its growth is 104%.

What about the growth (786-0 renal) of the same molecule?
Its growth is 102%.

What about the growth (COLO 205 colon) of the same molecule?
The growth was 120%.

What about the growth (DU-145 prostate) of the same molecule?
The growth was 102%.

And the growth (K-562 leukemia)?
Its growth is 98.3%.

And the growth (MALME-3M melanoma)?
The growth was 90.3%.

And the growth (MDA-MB-231 breast)?
Its growth is 98.7%.

What about the growth (RXF 393 renal) of the same molecule?
Its growth is 109%.

What about the growth (SF-268 CNS) of the same molecule?
The growth was 91.9%.

And the growth (SF-295 CNS)?
The growth was 98.7%.

What about the growth (SF-539 CNS) of the same molecule?
Its growth is 96.4%.

And the growth (UACC-257 melanoma)?
Its growth is 103%.

And the growth (M14 melanoma)?
The growth was 102%.

With `CCN(CC)CCOc1ccc(/C(=C(\C)Cc2ccc(OC)cc2)c2ccc(OC(=O)NCc3ccccc3)cc2)cc1` as the molecule, how does the growth (NCI-H23 lung) read?
Its growth is 88.4%.

What about the growth (NCI-H226 lung) of the same molecule?
The growth was 86.9%.

And the growth (NCI-H322M lung)?
Its growth is 80.4%.

What about the growth (HOP-62 NSCLC) of the same molecule?
Its growth is 79.7%.

And the growth (NCI-H460 lung)?
The growth was 1.28% (active).

What about the growth (HOP-92 NSCLC) of the same molecule?
The growth was 59%.

What about the growth (NCI-H522 lung) of the same molecule?
Its growth is 69.7%.

What about the growth (A549/ATCC NSCLC) of the same molecule?
Its growth is 48.1%.

And the growth (786-0 renal)?
The growth was 56.7%.

And the growth (COLO 205 colon)?
Its growth is -56.1% (active).

And the growth (DU-145 prostate)?
The growth was 78.9%.

What about the growth (K-562 leukemia) of the same molecule?
Its growth is -51% (active).

And the growth (MALME-3M melanoma)?
Its growth is 26.1%.

What about the growth (MDA-MB-231 breast) of the same molecule?
Its growth is 76.3%.

What about the growth (RXF 393 renal) of the same molecule?
The growth was 59.7%.

What about the growth (SF-268 CNS) of the same molecule?
The growth was 73.7%.

What about the growth (SF-295 CNS) of the same molecule?
The growth was 59.4%.

What about the growth (SF-539 CNS) of the same molecule?
The growth was 65.6%.

What about the growth (UACC-257 melanoma) of the same molecule?
Its growth is 38.2%.

What about the growth (M14 melanoma) of the same molecule?
Its growth is -61.5% (active).

With `Nc1cc(Br)cc2c1[nH]c(=O)c1ccccc12` as the molecule, how does the growth (NCI-H23 lung) read?
Its growth is 83.4%.

And the growth (NCI-H226 lung)?
Its growth is 91.9%.

And the growth (NCI-H322M lung)?
The growth was 109%.

And the growth (HOP-62 NSCLC)?
The growth was 102%.

What about the growth (NCI-H460 lung) of the same molecule?
Its growth is 93.4%.

What about the growth (HOP-92 NSCLC) of the same molecule?
The growth was 77.6%.

And the growth (NCI-H522 lung)?
Its growth is 98.1%.

And the growth (A549/ATCC NSCLC)?
The growth was 91.7%.

And the growth (786-0 renal)?
Its growth is 101%.

And the growth (COLO 205 colon)?
The growth was 106%.

What about the growth (DU-145 prostate) of the same molecule?
The growth was 106%.

What about the growth (K-562 leukemia) of the same molecule?
The growth was 92.5%.

And the growth (MALME-3M melanoma)?
Its growth is 124%.

What about the growth (MDA-MB-231 breast) of the same molecule?
Its growth is 102%.

What about the growth (RXF 393 renal) of the same molecule?
The growth was 103%.

What about the growth (SF-268 CNS) of the same molecule?
Its growth is 106%.

What about the growth (SF-295 CNS) of the same molecule?
Its growth is 108%.

And the growth (SF-539 CNS)?
The growth was 112%.

What about the growth (UACC-257 melanoma) of the same molecule?
Its growth is 94.7%.

And the growth (M14 melanoma)?
The growth was 114%.

For `O=C1/C(=C/c2cccc(Br)c2)COc2ccc(O)cc21`, which growth (NCI-H23 lung) is on record?
Its growth is 74.8%.

What about the growth (NCI-H226 lung) of the same molecule?
Its growth is 101%.

What about the growth (NCI-H322M lung) of the same molecule?
Its growth is 97.4%.

And the growth (HOP-62 NSCLC)?
Its growth is 86.6%.

And the growth (NCI-H460 lung)?
The growth was 92.2%.

And the growth (HOP-92 NSCLC)?
The growth was 46%.

What about the growth (NCI-H522 lung) of the same molecule?
Its growth is 18.9%.

And the growth (A549/ATCC NSCLC)?
Its growth is 66.2%.

What about the growth (786-0 renal) of the same molecule?
The growth was 50%.

What about the growth (COLO 205 colon) of the same molecule?
The growth was 84.5%.

What about the growth (DU-145 prostate) of the same molecule?
Its growth is 69.7%.

What about the growth (K-562 leukemia) of the same molecule?
Its growth is 2.93% (active).

What about the growth (MALME-3M melanoma) of the same molecule?
Its growth is 78.9%.

And the growth (MDA-MB-231 breast)?
Its growth is 27.9%.

And the growth (RXF 393 renal)?
The growth was 70.6%.

What about the growth (SF-268 CNS) of the same molecule?
The growth was 67.6%.

And the growth (SF-295 CNS)?
Its growth is 100%.

What about the growth (SF-539 CNS) of the same molecule?
The growth was 69.3%.

What about the growth (UACC-257 melanoma) of the same molecule?
Its growth is 99.9%.

What about the growth (M14 melanoma) of the same molecule?
Its growth is 76.5%.

Source: PubChem BioAssay (NCI)
